Holding throughout (assay): DAPPL (digital affinity profiling via proximity ligation, sequencing); 10 mM Tris-HCl pH 7.5, 50 mM NaCl, 1 mM DTT, 4% glycerol, room temperature, 30 min; GST-TFs on glutathione beads, 16-mer random dsDNA library, 0.1% formaldehyde crosslink after washing; high values mean tight binding
Holding throughout (details): protein: recombinant; tags: N-terminal GST; dsDNA, one strand shown

One experiment addresses T1, FLI1 (Homo sapiens, UniProt Q01543 1-452).
T1 sequence: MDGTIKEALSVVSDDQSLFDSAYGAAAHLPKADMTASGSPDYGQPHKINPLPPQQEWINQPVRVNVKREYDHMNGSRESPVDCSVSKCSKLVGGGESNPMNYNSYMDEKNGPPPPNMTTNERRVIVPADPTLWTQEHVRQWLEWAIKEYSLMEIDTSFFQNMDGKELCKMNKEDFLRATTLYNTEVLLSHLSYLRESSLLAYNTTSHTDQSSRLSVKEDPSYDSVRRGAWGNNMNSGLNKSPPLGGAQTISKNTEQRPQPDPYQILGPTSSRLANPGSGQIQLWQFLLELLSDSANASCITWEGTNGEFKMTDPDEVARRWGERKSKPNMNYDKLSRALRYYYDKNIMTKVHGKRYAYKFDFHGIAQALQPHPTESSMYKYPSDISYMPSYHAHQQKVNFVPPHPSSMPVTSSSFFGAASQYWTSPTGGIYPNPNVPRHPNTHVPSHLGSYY
In a few lines: (§1)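 After expression in yeast as GST fusions, human transcription factors were bound to glutathione beads, DNA-barcoded and mixed with a tag-only sample. The pools were incubated with 200 nmole of a 16-mer random double-stranded DNA library in Tris/NaCl/DTT/glycerol buffer (30 min, room temperature), washed and crosslinked with 0.1% formaldehyde. Proximity ligation with BsaI/T4 ligase ran for 1 h at 37 °C, before PCR amplification and sequencing on an Illumina NextSeq500. Binding signal is a hexamer's read frequency for a factor divided by its frequency for the tag-only sample.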

A further experiment addresses T2, ELK1 (Homo sapiens, UniProt P19419 1-428).
T2 sequence: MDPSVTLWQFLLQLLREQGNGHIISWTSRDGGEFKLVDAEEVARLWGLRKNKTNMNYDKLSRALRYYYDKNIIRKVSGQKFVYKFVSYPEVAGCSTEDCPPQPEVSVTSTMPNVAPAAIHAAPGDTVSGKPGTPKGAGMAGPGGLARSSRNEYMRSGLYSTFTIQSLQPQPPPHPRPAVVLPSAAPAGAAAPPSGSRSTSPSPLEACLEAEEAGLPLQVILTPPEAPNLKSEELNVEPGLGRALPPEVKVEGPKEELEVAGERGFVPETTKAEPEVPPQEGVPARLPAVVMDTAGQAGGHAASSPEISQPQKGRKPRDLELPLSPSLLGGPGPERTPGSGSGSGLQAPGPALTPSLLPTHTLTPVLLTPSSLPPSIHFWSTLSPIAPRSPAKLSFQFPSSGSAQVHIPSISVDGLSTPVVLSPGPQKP
The gist of the method: as §1

For the next experiment, the target named is T3, GABPA (Homo sapiens, UniProt Q06546 1-454).
T3 sequence: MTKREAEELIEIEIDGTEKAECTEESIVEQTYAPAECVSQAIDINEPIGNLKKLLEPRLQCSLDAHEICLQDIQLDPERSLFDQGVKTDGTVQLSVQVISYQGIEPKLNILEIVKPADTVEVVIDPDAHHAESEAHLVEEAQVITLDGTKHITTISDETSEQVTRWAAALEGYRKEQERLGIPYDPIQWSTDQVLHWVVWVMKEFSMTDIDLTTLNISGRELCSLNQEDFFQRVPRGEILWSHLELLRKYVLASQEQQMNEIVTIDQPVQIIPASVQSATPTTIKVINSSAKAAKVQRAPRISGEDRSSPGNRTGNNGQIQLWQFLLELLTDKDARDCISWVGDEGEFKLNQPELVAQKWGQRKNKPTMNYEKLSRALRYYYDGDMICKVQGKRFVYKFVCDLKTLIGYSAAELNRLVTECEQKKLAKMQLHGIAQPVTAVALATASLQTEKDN
In a few lines: as §1

Another experiment concerns the target T4, ERG (Homo sapiens, UniProt P11308 1-479).
T4 sequence: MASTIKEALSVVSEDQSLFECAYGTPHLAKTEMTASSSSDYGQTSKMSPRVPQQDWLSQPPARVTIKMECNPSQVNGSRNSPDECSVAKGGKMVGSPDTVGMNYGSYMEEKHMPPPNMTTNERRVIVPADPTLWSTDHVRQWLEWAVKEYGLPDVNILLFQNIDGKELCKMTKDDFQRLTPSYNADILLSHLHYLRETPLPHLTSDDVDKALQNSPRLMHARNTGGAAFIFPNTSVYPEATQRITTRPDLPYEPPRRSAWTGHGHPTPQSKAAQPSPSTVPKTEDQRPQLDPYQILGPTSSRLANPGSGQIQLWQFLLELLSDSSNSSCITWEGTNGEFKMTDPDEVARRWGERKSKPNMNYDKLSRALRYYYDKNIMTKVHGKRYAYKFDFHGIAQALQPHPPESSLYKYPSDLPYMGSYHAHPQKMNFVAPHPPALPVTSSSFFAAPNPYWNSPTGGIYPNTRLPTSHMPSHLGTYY
In a few lines: as §1

The target in another experiment is ELF1 (Homo sapiens, UniProt P32519 1-619). In a few lines:
as §1

The target of another experiment is T5, EHF (Homo sapiens, UniProt Q9NZC4 1-300).
T5 sequence: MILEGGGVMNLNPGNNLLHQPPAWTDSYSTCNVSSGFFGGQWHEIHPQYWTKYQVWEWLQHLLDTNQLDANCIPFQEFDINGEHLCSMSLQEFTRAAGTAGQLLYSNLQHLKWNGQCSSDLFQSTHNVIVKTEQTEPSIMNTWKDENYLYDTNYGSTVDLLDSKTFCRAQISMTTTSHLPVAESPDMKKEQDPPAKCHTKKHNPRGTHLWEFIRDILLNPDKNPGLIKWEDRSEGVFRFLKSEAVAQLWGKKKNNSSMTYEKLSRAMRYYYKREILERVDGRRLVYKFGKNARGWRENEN
The gist of the method: as §1

For the next experiment, the target named is SPI1 (Homo sapiens, UniProt P17947 1-270). In a few lines:
as §1

For a further experiment, the target named is SPIB (Homo sapiens, UniProt Q01892 1-262). In a few lines: as §1
Chain of SPIB (Q01892 whole entry): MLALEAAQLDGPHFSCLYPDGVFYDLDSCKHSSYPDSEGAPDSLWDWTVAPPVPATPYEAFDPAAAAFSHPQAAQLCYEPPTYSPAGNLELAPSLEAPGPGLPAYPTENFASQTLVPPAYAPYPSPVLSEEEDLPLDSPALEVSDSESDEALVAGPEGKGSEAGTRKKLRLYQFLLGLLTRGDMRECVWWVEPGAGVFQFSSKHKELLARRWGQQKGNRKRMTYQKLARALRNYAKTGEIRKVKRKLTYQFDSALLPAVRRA
For another experiment, the target named is T6, ELK3 (Homo sapiens, UniProt P41970 1-407).
T6 sequence: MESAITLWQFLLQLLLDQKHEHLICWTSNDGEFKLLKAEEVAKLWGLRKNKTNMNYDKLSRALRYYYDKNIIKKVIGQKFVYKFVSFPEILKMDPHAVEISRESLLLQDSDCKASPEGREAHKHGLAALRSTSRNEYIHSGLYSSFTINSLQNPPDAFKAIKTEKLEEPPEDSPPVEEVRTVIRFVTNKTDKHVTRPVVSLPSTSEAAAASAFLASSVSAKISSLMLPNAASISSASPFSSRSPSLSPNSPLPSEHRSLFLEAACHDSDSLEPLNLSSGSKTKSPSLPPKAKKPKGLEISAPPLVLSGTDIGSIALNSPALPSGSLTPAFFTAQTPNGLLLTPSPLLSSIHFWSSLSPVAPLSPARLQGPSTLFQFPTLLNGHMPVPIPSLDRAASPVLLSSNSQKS
The gist of the method:
as §1

Data on eight sequences can be found in PMC7862700, “An all-to-all approach to the identification of sequence-specific readers for epigenetic DNA modifications on cytosine”.

Chain of ELF1 (P32519 whole entry): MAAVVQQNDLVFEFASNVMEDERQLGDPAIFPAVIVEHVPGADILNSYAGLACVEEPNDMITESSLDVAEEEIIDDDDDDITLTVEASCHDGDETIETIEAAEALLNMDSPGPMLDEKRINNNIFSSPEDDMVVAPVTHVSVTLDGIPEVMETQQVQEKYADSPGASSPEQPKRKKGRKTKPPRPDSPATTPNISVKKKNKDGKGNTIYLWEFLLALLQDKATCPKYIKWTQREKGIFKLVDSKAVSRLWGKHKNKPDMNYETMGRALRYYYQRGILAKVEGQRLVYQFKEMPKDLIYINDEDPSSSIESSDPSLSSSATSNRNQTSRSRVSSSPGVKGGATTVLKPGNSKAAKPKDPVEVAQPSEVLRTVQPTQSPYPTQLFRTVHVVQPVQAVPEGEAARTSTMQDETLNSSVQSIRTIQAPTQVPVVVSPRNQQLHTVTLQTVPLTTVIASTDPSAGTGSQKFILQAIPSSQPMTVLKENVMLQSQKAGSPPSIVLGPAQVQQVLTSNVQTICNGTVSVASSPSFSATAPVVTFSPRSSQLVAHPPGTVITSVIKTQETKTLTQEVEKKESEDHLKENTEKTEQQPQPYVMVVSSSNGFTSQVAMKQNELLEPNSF

Regarding CTAACC, the binding signal was 1.12 fold enrichment (6-mer frequency, TF over GST control) with FLI1; 1.23 fold enrichment (6-mer frequency, TF over GST control) in the experiment with ELK1; 1.09 fold enrichment (6-mer frequency, TF over GST control) with GABPA; 1.16 fold enrichment (6-mer frequency, TF over GST control) in the experiment with ERG; 1.12 fold enrichment (6-mer frequency, TF over GST control) with ELF1; 1.17 fold enrichment (6-mer frequency, TF over GST control) in the experiment with EHF. The binding signal was 1.14 fold enrichment (6-mer frequency, TF over GST control) with SPI1; 1.08 fold enrichment (6-mer frequency, TF over GST control) with SPIB; 1.29 fold enrichment (6-mer frequency, TF over GST control) with ELK3.
Turning to AATCTG, the binding signal in the experiment with FLI1 is 1.48 fold enrichment (6-mer frequency, TF over GST control); with ELK1, 1.33 fold enrichment (6-mer frequency, TF over GST control); in the experiment with GABPA it was 1.49 fold enrichment (6-mer frequency, TF over GST control); in the experiment with ERG it was 1.46 fold enrichment (6-mer frequency, TF over GST control); with ELF1 it was 1.48 fold enrichment (6-mer frequency, TF over GST control); with EHF, 1.31 fold enrichment (6-mer frequency, TF over GST control). Further, the binding signal with SPI1 was 1.42 fold enrichment (6-mer frequency, TF over GST control); with SPIB it was 1.51 fold enrichment (6-mer frequency, TF over GST control); with ELK3 it was 1.34 fold enrichment (6-mer frequency, TF over GST control).
On to TACACC, for which the binding signal in the experiment with FLI1 was 1.16 fold enrichment (6-mer frequency, TF over GST control); in the experiment with ELK1 it was 1.27 fold enrichment (6-mer frequency, TF over GST control); with GABPA, 1.14 fold enrichment (6-mer frequency, TF over GST control); with ERG, 1.27 fold enrichment (6-mer frequency, TF over GST control); with ELF1 it was 1.17 fold enrichment (6-mer frequency, TF over GST control); with EHF, 1.22 fold enrichment (6-mer frequency, TF over GST control). For the same sequence, the binding signal in the experiment with SPI1 is 1.1 fold enrichment (6-mer frequency, TF over GST control); in the experiment with SPIB it was 1.11 fold enrichment (6-mer frequency, TF over GST control); in the experiment with ELK3 it was 1.14 fold enrichment (6-mer frequency, TF over GST control).
With TACTGT, the binding signal was 1.15 fold enrichment (6-mer frequency, TF over GST control) with FLI1; 1.21 fold enrichment (6-mer frequency, TF over GST control) with ELK1; 1.13 fold enrichment (6-mer frequency, TF over GST control) in the experiment with GABPA; 1.12 fold enrichment (6-mer frequency, TF over GST control) with ERG; 1.12 fold enrichment (6-mer frequency, TF over GST control) with ELF1; 1.19 fold enrichment (6-mer frequency, TF over GST control) with EHF. Further, the binding signal was 1.11 fold enrichment (6-mer frequency, TF over GST control) in the experiment with SPI1; 1.12 fold enrichment (6-mer frequency, TF over GST control) with SPIB; 1.11 fold enrichment (6-mer frequency, TF over GST control) in the experiment with ELK3.
On to TAATCA, for which the binding signal is 1.17 fold enrichment (6-mer frequency, TF over GST control) with FLI1; 1.14 fold enrichment (6-mer frequency, TF over GST control) with ELK1; 1.25 fold enrichment (6-mer frequency, TF over GST control) in the experiment with GABPA; 1.07 fold enrichment (6-mer frequency, TF over GST control) in the experiment with ERG; 1.16 fold enrichment (6-mer frequency, TF over GST control) with ELF1; 1.08 fold enrichment (6-mer frequency, TF over GST control) with EHF. The binding signal with SPI1 was 1.07 fold enrichment (6-mer frequency, TF over GST control); with SPIB, 1.16 fold enrichment (6-mer frequency, TF over GST control); in the experiment with ELK3, 1.09 fold enrichment (6-mer frequency, TF over GST control).
Turning to AAATTG, the binding signal with FLI1 is 1.2 fold enrichment (6-mer frequency, TF over GST control); with ELK1 it was 1.23 fold enrichment (6-mer frequency, TF over GST control); with GABPA, 1.26 fold enrichment (6-mer frequency, TF over GST control); with ERG it was 1.23 fold enrichment (6-mer frequency, TF over GST control); with ELF1 it was 1.22 fold enrichment (6-mer frequency, TF over GST control); with EHF, 1.28 fold enrichment (6-mer frequency, TF over GST control). Besides, the binding signal in the experiment with SPI1 is 1.26 fold enrichment (6-mer frequency, TF over GST control); with SPIB it was 1.25 fold enrichment (6-mer frequency, TF over GST control); with ELK3 it was 1.22 fold enrichment (6-mer frequency, TF over GST control).
As for TCACAC, the binding signal with FLI1 is 1.31 fold enrichment (6-mer frequency, TF over GST control); with ELK1, 1.19 fold enrichment (6-mer frequency, TF over GST control); with GABPA it was 1.34 fold enrichment (6-mer frequency, TF over GST control); with ERG, 1.31 fold enrichment (6-mer frequency, TF over GST control); with ELF1, 1.32 fold enrichment (6-mer frequency, TF over GST control); with EHF, 1.3 fold enrichment (6-mer frequency, TF over GST control). For the same sequence, the binding signal was 1.23 fold enrichment (6-mer frequency, TF over GST control) with SPI1; 1.29 fold enrichment (6-mer frequency, TF over GST control) in the experiment with SPIB; 1.46 fold enrichment (6-mer frequency, TF over GST control) with ELK3.
For the sequence AACCTT, the binding signal is 1.3 fold enrichment (6-mer frequency, TF over GST control) with FLI1; 1.25 fold enrichment (6-mer frequency, TF over GST control) in the experiment with ELK1; 1.25 fold enrichment (6-mer frequency, TF over GST control) in the experiment with GABPA; 1.26 fold enrichment (6-mer frequency, TF over GST control) in the experiment with ERG; 1.33 fold enrichment (6-mer frequency, TF over GST control) with ELF1; 1.33 fold enrichment (6-mer frequency, TF over GST control) in the experiment with EHF. The binding signal was 1.26 fold enrichment (6-mer frequency, TF over GST control) with SPI1; 1.34 fold enrichment (6-mer frequency, TF over GST control) with SPIB; 1.33 fold enrichment (6-mer frequency, TF over GST control) with ELK3.
